# Experimental data published in PubChem BioAssay AID624137 (Broad Institute, 2012).
# The whole screen tested about 31,000 compounds, of which about 360 (1.2%) were called active. This is one part of a sample in which actives are shown more often than they occur. How the calls were made is not given here.
# Target: DNA-binding protein inhibitor ID-4 (Homo sapiens) (UniProt P47928)
# Test: PubChem AID 624137;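 further: a binder raises fluorescence above local background on the spot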
# Conditions: small molecule microarray, Flag-ID4 binding, fluorescence F/B
# Chain of DNA-binding protein inhibitor ID-4 (Homo sapiens) (P47928 whole entry, looked up): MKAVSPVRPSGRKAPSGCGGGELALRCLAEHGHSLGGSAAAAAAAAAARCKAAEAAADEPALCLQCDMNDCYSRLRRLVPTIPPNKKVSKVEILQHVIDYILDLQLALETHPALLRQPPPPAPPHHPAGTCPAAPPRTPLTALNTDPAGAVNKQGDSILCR
row,SMILES,outcome
1,CC(C)CC#Cc1cnc2c(c1)C(=O)N([C@H](C)CO)C[C@H](C)[C@@H](CN(C)Cc1ccccc1)O2,inactive
2,CCC(=O)N[C@H]1C=C[C@@H](CC(=O)NCC2CCCCC2)O[C@H]1CO,inactive
3,CC(C)NC(=O)N(C)C[C@H]1Oc2ncc(C#CC3CC3)cc2C(=O)N([C@H](C)CO)C[C@@H]1C,inactive
4,CCCN(C)C[C@@H]1Oc2cc(-c3ccc(C)cc3)ccc2S(=O)(=O)N([C@@H](C)CO)C[C@H]1C,inactive
5,O=C(C[C@H]1CC[C@H](NS(=O)(=O)c2ccccc2)[C@H](CO)O1)NCc1ccncn1,inactive
6,C[C@H](CO)N1C[C@H](C)[C@H](CN(C)C(=O)C2CCCCC2)Oc2ncc(C#CC3CC3)cc2C1=O,inactive
7,C[C@H](CO)N1C[C@H](C)[C@H](CN(C)C(=O)Nc2ccc(F)cc2)Oc2ccc(NC(=O)Cc3cn(C)c4ccccc34)cc2CC1=O,active
8,CCC(=O)N(C)C[C@H]1Oc2cc(/C=C/c3ccccc3)ccc2S(=O)(=O)N([C@H](C)CO)C[C@H]1C,inactive
9,C[C@H](CO)N1C[C@H](C)[C@H](CN(C)CC2CC2)Oc2cc(-c3ccc(F)cc3)ccc2S1(=O)=O,inactive
10,COc1ccccc1-c1cnc2c(c1)C(=O)N([C@H](C)CO)C[C@@H](C)[C@@H](CN(C)Cc1ccncc1)O2,inactive
11,C[C@@H]1CN([C@H](C)CO)S(=O)(=O)c2ccc(C#CCN(C)C)cc2O[C@@H]1CN(C)C,inactive
12,C[C@@H]1CN([C@@H](C)CO)C(=O)c2cc(/C=C/c3ccccc3)cnc2O[C@@H]1CN(C)C(=O)CN(C)C,inactive
13,O=C(C[C@H]1C=C[C@@H](NC(=O)Nc2cc(F)ccc2F)[C@H](CO)O1)NCCCN1CCOCC1,inactive
14,O=C(CSc1nc(O)cc(=O)n1-c1ccccc1F)Nc1ccc(Cl)cc1Cl,inactive
15,CCCN(C)C[C@@H]1Oc2ncc(C#CC3CC3)cc2C(=O)N([C@H](C)CO)C[C@H]1C,inactive
16,CO[C@@H](CN(C)S(=O)(=O)c1ccc(F)cc1)[C@H](C)CN(C(=O)Nc1ccccc1F)[C@@H](C)CO,inactive
17,CN(C)c1ccc2c(c1)[C@H]1C[C@H](CC(=O)NCc3ccc(Cl)cc3)O[C@H](CO)[C@H]1O2,inactive
18,Cc1ccc(S(=O)(=O)CCN2CCC(C(F)(F)F)CC2)cc1,inactive
19,CCCC#Cc1ccc2c(c1)O[C@@H](CN(C)CCC)[C@@H](C)CN([C@H](C)CO)S2(=O)=O,inactive
20,C/C=C/c1ccc2c(c1)O[C@H](CN(C)C)[C@H](C)CN([C@H](C)CO)S2(=O)=O,inactive
21,CN(C)C(=O)C[C@H]1C=C[C@@H](NC(=O)c2ccc(F)cc2)[C@@H](CO)O1,inactive
22,COCC#Cc1cnc2c(c1)C(=O)N([C@H](C)CO)C[C@@H](C)[C@@H](CN(C)Cc1ccccc1F)O2,inactive
23,C[C@@H]1CN([C@H](C)CO)C(=O)c2cc(C#CC3CCCC3)cnc2O[C@H]1CN(C)C(=O)C1CC1,inactive
24,O=C(C[C@H]1CC[C@@H](NC(=O)Nc2cc(F)ccc2F)[C@@H](CO)O1)NCc1ccncn1,inactive
25,CC(C)NC(=O)N(C)C[C@@H]1Oc2c(cccc2N(C)C)C(=O)N([C@@H](C)CO)C[C@H]1C,active

row,SMILES,outcome
1,C[C@H](CO)N1C[C@H](C)[C@@H](CN(C)C(=O)C2CC2)Oc2ncc(-c3cccc(F)c3)cc2C1=O,inactive
2,O=C(C[C@@H]1C=C[C@H](NC(=O)CN2CCOCC2)[C@@H](CO)O1)NCc1cccc(F)c1,inactive
3,C[C@H](CO)N1C[C@H](C)[C@H](CN(C)C)Oc2ncc(-c3ccncc3)cc2C1=O,inactive
4,CN(C)C(=O)C[C@H]1C=C[C@@H](NC(=O)C2CCC2)[C@@H](CO)O1,inactive
5,C[C@H](CO)N1C[C@H](C)[C@H](CN(C)C(=O)c2ccccc2)OCCCC[C@H](C)Oc2ccc(NS(C)(=O)=O)cc2C1=O,inactive
6,COc1cc(NC(=O)COc2ccccc2Br)c(OC)cc1Cl,inactive
7,COc1cccc(S(=O)(=O)N[C@H]2C=C[C@H](CC(=O)NC3Cc4ccccc4C3)O[C@@H]2CO)c1,inactive
8,O=[N+]([O-])c1ccccc1CN1CCN(Cc2cccc(Oc3ccccc3)c2)CC1,inactive
9,CC(C)C#Cc1ccc2c(c1)O[C@H](CN(C)Cc1ccccc1)[C@H](C)CN([C@@H](C)CO)S2(=O)=O,inactive
10,C[C@H](O)C#Cc1cnc2c(c1)C(=O)N([C@H](C)CO)C[C@@H](C)[C@H](CN(C)CC1CCCCC1)O2,inactive
11,C[C@H](CO)N1C[C@H](C)[C@H](CN(C)Cc2ccncc2)Oc2ccc(NC(=O)Cc3cn(C)c4ccccc34)cc2CC1=O,inactive
12,C[C@@H]1CN([C@H](C)CO)C(=O)c2cc(-c3cccc(F)c3)cnc2O[C@@H]1CN(C)C,inactive
13,N#Cc1c(NC(=O)CCn2cnc3ccccc3c2=O)sc2c1CCCC2,inactive
14,CC(C)C#Cc1cnc2c(c1)C(=O)N([C@@H](C)CO)C[C@@H](C)[C@@H](CN(C)C(=O)c1cccc(F)c1)O2,inactive
15,O=C(C[C@H]1C=C[C@@H](NC(=O)C2CC2)[C@H](CO)O1)NCC1CC1,inactive
16,C[C@H]1CN([C@@H](C)CO)C(=O)c2cc(C3=CCCC3)cnc2O[C@@H]1CN(C)Cc1cccnc1,inactive
17,CCn1c(SCC(=O)Nc2cc(Cl)c(Cl)cc2Cl)nnc1-c1ccccc1Cl,inactive
18,CO[C@H](CN(C)S(=O)(=O)c1ccc(C)cc1)[C@@H](C)CN(Cc1ccccc1Cl)[C@@H](C)CO,inactive
19,COc1ccccc1-c1cnc2c(c1)C(=O)N([C@@H](C)CO)C[C@H](C)[C@H](CN(C)CC1CCOCC1)O2,inactive
20,CC(=O)N[C@@H]1C=C[C@H](CC(=O)NCC2CCCCC2)O[C@H]1CO,inactive
21,C[C@@H]1CN([C@@H](C)CO)S(=O)(=O)c2ccc(-c3ccc(C(=O)N(C)C)cc3)cc2O[C@@H]1CN(C)Cc1ccccc1C(=O)O,inactive
22,C[C@@H]1CN([C@H](C)CO)C(=O)c2cc(-c3ccncc3)cnc2O[C@H]1CN(C)C,inactive
23,O=C(CCN1CCCCC1)N[C@@H]1C=C[C@@H](CC(=O)N2CCC(Cc3ccccc3)CC2)O[C@H]1CO,inactive
24,O=C(C[C@@H]1CC[C@@H](NS(=O)(=O)c2ccc(F)cc2)[C@H](CO)O1)NCc1ccc(Cl)c(Cl)c1,inactive
25,O=[N+]([O-])c1ccccc1/C=C/CN1CCC(O)CC1,active

row,SMILES,outcome
1,C[C@@H]1CN([C@@H](C)CO)C(=O)c2cc(C#CCN(C)C)cnc2O[C@@H]1CN(C)Cc1ccccn1,inactive
2,CN(C)C(=O)C[C@H]1CC[C@@H](NC(=O)C2CC2)[C@@H](CO)O1,inactive
3,C[C@H]1CN([C@@H](C)CO)S(=O)(=O)c2ccc(C3=CCCC3)cc2O[C@H]1CN(C)Cc1cccc(C(=O)O)c1,inactive
4,C[C@@H]1CN([C@@H](C)CO)C(=O)c2cc(NS(C)(=O)=O)ccc2O[C@@H](C)CCCCO[C@@H]1CN(C)C(=O)c1ccccc1,active
5,CCCN(C)C[C@H]1Oc2cc(-c3ccc(C)cc3)ccc2S(=O)(=O)N([C@H](C)CO)C[C@H]1C,inactive
6,CCC(Oc1cccc(NC(=O)c2ccccc2[N+](=O)[O-])c1)C(=O)c1ccccc1 (centres undefined),inactive
7,CC(=O)N(C)C[C@H]1Oc2cc(C#Cc3ccccc3F)ccc2S(=O)(=O)N([C@H](C)CO)C[C@@H]1C,inactive
8,CNC[C@@H]1Oc2cc(C#Cc3ccc(F)cc3)ccc2S(=O)(=O)N([C@@H](C)CO)C[C@H]1C,inactive
9,Cc1cccc(NC(=O)CSc2nnc(-c3ccccc3)n2C2CCCCC2)c1C,inactive
10,O=C(C[C@@H]1C=C[C@@H](NC(=O)c2cccnc2)[C@H](CO)O1)NCCN1CCCCC1,inactive
11,C[C@@H]1CN([C@@H](C)CO)C(=O)Cc2cc(NC(=O)Cc3ccccc3)ccc2O[C@H]1CN(C)Cc1ccc(C(=O)O)cc1,active
12,CC(=O)N(C)C[C@@H]1Oc2cc(-c3ccncc3)ccc2S(=O)(=O)N([C@@H](C)CO)C[C@H]1C,inactive
13,CO[C@@H](CN(C)C(=O)c1cnccn1)[C@@H](C)CN([C@@H](C)CO)S(=O)(=O)c1ccc(F)cc1,inactive
14,C[C@H]1CN([C@@H](C)CO)S(=O)(=O)c2ccc(C3=CCCCC3)cc2O[C@@H]1CN(C)Cc1ccccc1,inactive
15,C[C@H](CO)N1C[C@H](C)[C@H](CN(C)CC2CCCC2)Oc2ncc(-c3ccc(F)cc3)cc2C1=O,inactive
16,CC(C)CC#Cc1cnc2c(c1)C(=O)N([C@@H](C)CO)C[C@H](C)[C@@H](CN(C)C(=O)c1ccc(F)cc1)O2,inactive
17,C[C@@H](O)C#Cc1cnc2c(c1)C(=O)N([C@@H](C)CO)C[C@H](C)[C@@H](CN(C)CC1CCCCC1)O2,inactive
18,O=C(C[C@H]1CC[C@@H](NC(=O)Cc2ccccn2)[C@H](CO)O1)NCCc1ccccc1,inactive
19,C[C@H](CO)N1C[C@H](C)[C@H](CN(C)C(=O)Nc2ccccc2)Oc2ccc(NC(=O)CCN3CCOCC3)cc2CC1=O,inactive
20,C[C@@H]1CN([C@H](C)CO)C(=O)c2cc(-c3ccc(C#N)cc3)cnc2O[C@@H]1CN(C)CC1CC1,inactive
21,O=C(CSc1nnc(-c2ccccc2)n1-c1ccccc1)c1ccc(F)cc1,inactive
22,COCC(=O)Nc1ccc2c(c1)[C@H]1C[C@H](CC(=O)NCc3cccnc3)O[C@H](CO)[C@H]1O2,inactive
23,Cc1c(NC(=O)/C(C#N)=C/c2ccccc2Cl)c(=O)n(-c2ccccc2)n1C,active
24,C[C@H](CO)N1C[C@H](C)[C@H](CN(C)C(=O)c2cccnc2)Oc2ncc(C3=CCCC3)cc2C1=O,inactive
